Only some compounds are listed: those with a hit (about 4.6% of all), similar ones and a draw of the others.
D1 PAM = potentiators of human D1 dopamine receptor | P21728 | HEK293 TREx D1 cells, calcium flux, dopamine EC20 potentiation | potentiation, % at 10 µM | hit rate 0.036% among 360,000 | AID 504651; in the data active = potentiation above about 30%
D1 ag = human D1 receptor agonism. P21728. HEK293 T-REx D1 cells, calcium flux, agonist mode. activation, % at 2 µM. hit rate 1% among 360,000
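Agonism was scored from calcium flux recorded over 180 s (1 read/s) after pintool compound addition, following a 10-cycle baseline. Cells were inducible force-coupled HEK293 TREx D1, plated overnight at 30 C and loaded with no-wash calcium dye.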
TRHR enhancer = allosterically enhances the human TRH receptor; enhancement, % at 2 µM; hit rate 0.66% among 360,000; P34981; AID 493056; TRHR cells, fluo-8 calcium fluorescence, EC20 TRH enhancement; in the data active = enhancement above about 30%
Target sequence (P34981 whole entry, looked up): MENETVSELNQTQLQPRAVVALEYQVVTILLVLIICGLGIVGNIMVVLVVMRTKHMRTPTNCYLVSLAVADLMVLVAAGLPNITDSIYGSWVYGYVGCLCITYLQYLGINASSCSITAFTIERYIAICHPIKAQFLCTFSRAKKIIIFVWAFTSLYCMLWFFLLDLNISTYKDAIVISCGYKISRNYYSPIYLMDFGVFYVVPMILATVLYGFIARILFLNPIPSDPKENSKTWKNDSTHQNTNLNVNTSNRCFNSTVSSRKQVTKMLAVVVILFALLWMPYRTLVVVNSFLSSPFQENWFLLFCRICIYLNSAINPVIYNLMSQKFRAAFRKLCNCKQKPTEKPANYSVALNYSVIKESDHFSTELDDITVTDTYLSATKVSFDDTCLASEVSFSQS
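TRHR-expressing cells loaded with fluo-8 calcium dye were read kinetically (ex 480/em 530) during compound addition, then stimulated with an EC20 of TRH (10 nM final). Enhancement of the Gq-mediated intracellular calcium response was scored.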
TRHR agonist = activates the human TRH receptor | P34981 | TRHR cells, calcium flux fluo-8, FDSS agonist mode | activation, % at 2 µM | hit rate 0.18% among 360,000
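In this calcium-flux screen, cells bearing human TRHR are dye-loaded with fluo-8, baselined for 10 cycles, then exposed to library compounds; positive kinetic calcium responses during the agonist phase mark hits, with TRH as control.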
D1 antagonist = antagonists of human D1 dopamine receptor. P21728. HEK293 TREx D1 cells, calcium flux, dopamine EC80; hits give low values. activity change, negative = inhibition, % at 10 µM. hit rate 3.2% among 360,000; in the data active = activity change below about -30%
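Antagonism measured as reduced calcium response to an EC80 dopamine addition following 180 s compound pre-read; cells were inducible HEK293 Trex D1 plated overnight at 30 C, read kinetically at 1 cycle/sec.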
A number is an active result; ! = not confirmed by another sample. Rule as the data show it, unless noted: active = activation above about 30%; inactive = the rest.

For Cc1ccc2oc(-c3ccc(C)c(NC(=O)c4ccc(-c5ccccc5[N+](=O)[O-])o4)c3)nc2c1 the results were D1 PAM inactive, D1 ag inactive, TRHR enhancer inactive, TRHR agonist inactive and D1 antagonist inactive.
`CCC1C/C(=C\c2cc(OC)c(OC)cc2OC)C(=O)/C(=C/c2cc(OC)c(OC)cc2OC)C1` (stereo unspecified) gave D1 PAM inactive, D1 ag inactive, TRHR enhancer inactive, TRHR agonist inactive and D1 antagonist inactive.
CC(=O)Oc1ccc(-c2ccc(C(=O)Nc3cccc(S(=O)(=O)N4CCOCC4)c3)cc2)cc1 was read as D1 PAM inactive, D1 ag inactive, TRHR enhancer inactive, TRHR agonist inactive and D1 antagonist -31.6.
CCCCn1c(=O)[nH]c2nc3cc(N)ccc3nc2c1=O was read as D1 PAM inactive, D1 ag 207, TRHR enhancer inactive, TRHR agonist 108 and D1 antagonist inactive.
Screening O=C(NCc1ccc2c(c1)CCN2C(=O)c1ccncc1)c1ccccc1Br returned D1 PAM inactive, D1 ag inactive, TRHR enhancer inactive, TRHR agonist inactive and D1 antagonist -31.
Cc1nc(-c2ccc(S(=O)(=O)Nc3cc(Cl)ccc3C)cc2)co1 was read as D1 PAM inactive, D1 ag inactive, TRHR enhancer inactive, TRHR agonist inactive and D1 antagonist inactive.
For Nc1cccnc1Oc1ccccc1F the results were D1 PAM inactive, D1 ag inactive, TRHR enhancer inactive, TRHR agonist inactive and D1 antagonist inactive.
`COc1ccccc1C(=O)Nc1ccc(S(=O)(=O)Nc2nccs2)cc1` gave D1 ag inactive, TRHR enhancer inactive, TRHR agonist inactive and D1 antagonist -31.
`O=C(CSc1nc2ccccc2n1CC(=O)N1CCOCC1)N1CCCC1` gave D1 PAM inactive, D1 ag inactive, TRHR enhancer inactive, TRHR agonist inactive and D1 antagonist -32.
For Cc1ccc(Cl)cc1NC(=O)N1CCN(C)c2ncccc21 the results were D1 PAM inactive, D1 ag inactive, TRHR enhancer inactive, TRHR agonist inactive and D1 antagonist inactive.
Cc1ccccc1-n1c2nc(=O)n(C)c(=O)c-2cc2ccccc21 was read as D1 PAM inactive, D1 ag inactive, TRHR enhancer inactive, TRHR agonist inactive and D1 antagonist inactive.
CN1CCC(Oc2ccc(Sc3ccccc3)cc2)CC1 was read as D1 PAM inactive, D1 ag 77.7, TRHR enhancer inactive, TRHR agonist inactive and D1 antagonist inactive.
Cc1nn(-c2ccccc2)c(Cl)c1/C=N/NC(=O)c1ccncc1 was read as D1 PAM inactive, D1 ag inactive, TRHR enhancer inactive, TRHR agonist inactive and D1 antagonist inactive.
Screening COc1ccc(NC(C)C(=O)N/N=C/c2ccccc2OCc2cccc(Br)c2)cc1 (stereo unspecified) returned D1 PAM inactive, D1 ag inactive, TRHR enhancer 34, TRHR agonist inactive and D1 antagonist inactive.
`CCN1CCN(C(=O)CCCCCn2c(=O)[nH]c3cc(C(=O)OC)ccc3c2=O)CC1` gave D1 PAM inactive, D1 ag inactive, TRHR enhancer inactive, TRHR agonist inactive and D1 antagonist inactive.
For Cc1ccc(C(=O)NNC(=S)NC(=O)c2ccc(Cl)cc2Cl)cc1 the results were D1 PAM inactive, D1 ag 154, TRHR enhancer inactive, TRHR agonist 32 and D1 antagonist inactive.
Screening NS(=O)(=O)c1ccc(NC(=S)N2CCN(c3cccc(Cl)c3)CC2)cc1 returned D1 PAM inactive, D1 ag inactive, TRHR enhancer inactive, TRHR agonist inactive and D1 antagonist inactive.
`O=C(Cn1c(SCC(=O)Nc2ccc(F)cc2)nc2ccccc21)NCc1ccc(F)cc1` gave D1 PAM inactive, D1 ag inactive, TRHR enhancer inactive, TRHR agonist inactive and D1 antagonist inactive.
Screening CC(=O)Nc1ccc(C(=O)Nc2ccc3c(c2)N(C2CCCC2)C(=O)c2ccccc2S3)cc1 returned D1 PAM inactive, D1 ag inactive, TRHR enhancer inactive, TRHR agonist inactive and D1 antagonist inactive.
CCOc1cccc(CC(=O)NCc2ccc3c(c2)CCN3C(=O)c2cccc(C)c2)c1OCC was read as D1 PAM inactive, D1 ag inactive, TRHR enhancer inactive, TRHR agonist inactive and D1 antagonist inactive.
COc1cc(/C=C/C(=O)OCC(=O)NCCc2ccccc2)ccc1OC(F)F was read as D1 PAM inactive, D1 ag inactive, TRHR enhancer inactive, TRHR agonist inactive and D1 antagonist -30.
CCOC(=O)c1ccc(/C=C2/C=C(c3ccccc3)N(c3ccc(Cl)c(C(=O)O)c3)C2=O)cc1 was read as D1 PAM inactive, D1 ag 102.9, TRHR enhancer inactive, TRHR agonist inactive and D1 antagonist inactive.
For Cc1ccccc1C(=O)N=c1ccn(-c2nc3ccccc3nc2NS(=O)(=O)c2ccc(F)cc2)cc1 the results were D1 PAM inactive, D1 ag 70, TRHR enhancer inactive, TRHR agonist inactive and D1 antagonist inactive.
`CC(Oc1cccc(Cl)c1)C(=O)Nc1nc(-c2ccccn2)cs1` (stereo unspecified) gave D1 PAM inactive, D1 ag inactive, TRHR enhancer inactive, TRHR agonist inactive and D1 antagonist -35.
`CN(CCOc1ccccc1)C(=O)c1cc(S(=O)(=O)N2CCOCC2)ccc1Cl` gave D1 PAM inactive, D1 ag inactive, TRHR enhancer inactive, TRHR agonist inactive and D1 antagonist inactive.
For O=[N+]([O-])c1ccccc1OCC(O)CN1CCN(CC(O)COc2ccccc2[N+](=O)[O-])CC1 (stereo unspecified) the results were D1 PAM inactive, D1 ag inactive, TRHR enhancer inactive, TRHR agonist inactive and D1 antagonist -46.
`COc1ccccc1/C=C\C(=O)NCC(=O)N/N=C(/C)c1cccc([N+](=O)[O-])c1` gave D1 PAM inactive, D1 ag inactive, TRHR enhancer inactive, TRHR agonist inactive and D1 antagonist -65.
O=C(N/N=C/c1ccc(-c2ccccc2)o1)c1ccccc1O was read as D1 PAM inactive, D1 ag inactive, TRHR enhancer inactive, TRHR agonist inactive and D1 antagonist -32.
Screening COc1ccc(F)cc1-c1nc(N)nc(N)n1 returned D1 PAM inactive, D1 ag inactive, TRHR enhancer inactive and TRHR agonist inactive.
For CCOc1ccccc1CNC(=O)C1CCN(S(=O)(=O)c2c(C)noc2/C=C/c2ccc(C)cc2)CC1 the results were D1 PAM inactive, D1 ag inactive, TRHR enhancer inactive, TRHR agonist inactive and D1 antagonist inactive.
`CCOC(=O)c1c(NC(=O)COC(=O)C2CCC2)sc(C(=O)N(C)C)c1C` gave D1 PAM inactive, D1 ag inactive, TRHR enhancer inactive, TRHR agonist inactive and D1 antagonist -45.7.
For O=C(C1=C[C@H](c2ccc3c(c2)OCO3)C[C@H](OCCCCO)O1)N1CCOCC1 the results were D1 PAM inactive, D1 ag inactive, TRHR enhancer inactive, TRHR agonist inactive and D1 antagonist inactive.

Screening results from PubChem.
